Laboratory results as given in the supplement of paper PMC10981050.
“And” between values parts separate entries of the source, which are not always exact repeats. Equal entries are not always repeated. Structures can show the parent of a compound that is named as a salt.

test system: K562; assay: cell viability relative to vehicle control; higher = less cytotoxic; details: 10 µM; SRSF2 genotype: SRSF2 P95H/wt
In short: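 After removal of identity-inconsistent compounds, the Selleck bioactive, kinase and epigenetic probe libraries were screened on CRISPR-edited mutant clones and isogenic wild-type clones of four leukaemia lines. Plates were 384-well, each well holding 2000 cells in 50 µL medium and receiving a single 10 µM acoustically dispensed dose. CellTiter-Glo luminescence was read 48 h later, after the supernatant was taken off. Genedata Screener was used to express viability as percent of the on-plate vehicle control.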

SMILES	cell viability
COc1ccc2cc3[n+](cc2c1OC)CCc1cc2c(cc1-3)OCO2 [Berberine Sulfate]	62.4% and 69.2%
CO/N=C(\C(=O)N[C@@H]1C(=O)N2C(C(=O)[O-])=C(C[n+]3ccn4ncccc43)CS[C@H]12)c1nsc(N)n1 [Cefozopran hydrochloride]	108% and 99.3%
O=C1NC(=O)/C(=C/c2cccc(C(F)(F)F)c2)S1	107% and 103%
CC(C)NCC(O)c1ccc(O)c(O)c1 (stereo not given) [Isoprenaline hydrochloride]	92.4% and 104%
CC(C)C(C)C(O)C(O)C(C)C1CCC2C3COC(=O)C4CC(O)C(O)CC4(C)C3CCC12C (stereo not given) [Brassinolide]	98.5% and 94.6%
O=c1c(-c2ccc(O)cc2)coc2cc(O[C@@H]3O[C@H](CO)[C@@H](O)[C@H](O)[C@H]3O)cc(O)c12 [Genistin (Genistoside)]	95.5% and 108%
C[C@H]1[C@@H](O)O[C@@H]2O[C@@]3(C)CC[C@H]4[C@H](C)CC[C@@H]1[C@@]24OO3 [Dihydroartemisinin (DHA)]	37.7% and 30.4%
Nc1ncnc2c1ncn2C(C=O)OC(C=O)CO (stereo not given) [Adenosine Dialdehyde (ADOX)]	67.4% and 74.4%
COc1nc2ccc(Br)cc2cc1[C@@H](c1ccccc1)[C@@](O)(CCN(C)C)c1cccc2ccccc12 [Bedaquiline]	74.8% and 74.5%
CO[C@@H]1[C@@H](OC)[C@H](C)[C@@](O)(CC(=O)O)O[C@H]1[C@H](C)[C@H]1O[C@@]2(CC[C@@](C)([C@H]3CC[C@@](C)([C@@H]4O[C@@H]([C@H]5O[C@](C)(O)[C@H](C)C[C@@H]5C)C[C@@H]4O[C@@H]4C[C@H](OC)[C@@H](OC)[C@H](C)O4)O3)O2)C[C@H](O)[C@H]1C [Maduramycin Ammonium]	3.55% and 4.75%
CCn1c(=O)c(-c2ccc(-c3cncs3)cc2Cl)cc2cnc(Nc3ccc(N4CCN(C)CC4)cc3)nc21	86.2% and 86.7%
O=P(O)(O)Oc1cccc2ccccc12 [1-Naphthyl phosphate potassium salt]	104% and 95%
O=c1c(O)c(-c2ccc(O)cc2)oc2cc(O)cc(O)c12 [Kaempferol]	96.1% and 106%
CCC(=O)O[C@]1(C(=O)SCF)[C@H](C)C[C@H]2[C@@H]3C[C@H](F)C4=CC(=O)C=C[C@]4(C)[C@@]3(F)[C@@H](O)C[C@@]21C [Fluticasone propionate (Flonase, Veramyst)]	92.7% and 86.5%
Nc1nc(NC2CC2)cc(-c2cccc(Cl)c2Cl)n1	26.5% and 36.8%
CC(C)CCCC(C)C1CCC2C3=CC=C4CC(O)CCC4(C)C3CCC21C (stereo not given) [7-Dehydrocholesterol]	88.5% and 88.6%
O=C1C(c2[nH]c3ccccc3c2O)=Nc2ccccc21 [Indigo]	105% and 106%
CN(CCNc1ccnc2cc(Cl)ccc12)CCNc1ccnc2cc(Cl)ccc12	17.1% and 23.8%
COc1ccc2cc(CCC(C)=O)ccc2c1 [Nabumetone]	105% and 96.8%
COc1cc(C=O)ccc1O [Vanillin]	94.2% and 102%

SMILES	cell viability
CCC(=O)OCC(=O)[C@@]1(OC(=O)CC)[C@@H](C)C[C@H]2[C@@H]3CCC4=CC(=O)C=C[C@]4(C)[C@@]3(F)[C@@H](O)C[C@@]21C [Betamethasone Dipropionate (Diprolene)]	96.7% and 103%
Cn1nc(C(C)(C)C)cc1C(=O)N[C@@H](Cc1cccc(Cl)c1)C(=O)NCC#N [Cathepsin Inhibitor 1]	93.5% and 89.9%
CCOC(=O)C1=C(C)NC(C)=C(C(=O)OC)C1c1cccc(Cl)c1Cl (stereo not given) [Felodipine (Plendil)]	72.9% and 78.2%
CC(C)=CCCC(C)(OC1OC(COC2OCC(O)C(O)C2O)C(O)C(O)C1O)C1CCC2(C)C1C(O)CC1C3(C)CCC(OC4OC(CO)C(O)C(O)C4O)C(C)(C)C3CCC12C (stereo not given) [Gynostemma Extract]	100% and 107%
CCNC(=O)[C@@H]1CCCN1C(=O)[C@H](CCCN=C(N)N)NC(=O)[C@H](CC(C)C)NC(=O)[C@@H](CC(C)C)NC(=O)[C@H](Cc1ccc(O)cc1)NC(=O)[C@H](CO)NC(=O)[C@H](Cc1c[nH]c2ccccc12)NC(=O)[C@H](Cc1cnc[nH]1)NC(=O)[C@@H]1CCC(=O)N1 [S3718 Leuprolide Acetate.cdx]	104% and 107%
Nc1ncnc2c1ncn2C1OC(COP(=O)(O)OP(=O)(O)O)C(O)C1O (stereo not given)	111% and 110%
O=CO [Formate]	101% and 91.4%
COc1cc2c(=O)c(-c3ccc(O)cc3)coc2cc1O[C@@H]1O[C@H](CO)[C@@H](O)[C@H](O)[C@H]1O [Glycitin]	98% and 97.4%
Nc1nc(-c2nn(Cc3ccccc3F)c3ncccc23)ncc1C1CC1	110% and 114%
O=C(O)c1cc2cccc([N+](=O)[O-])c2[nH]1	103% and 105%
C=C1CC[C@H]2O[C@]2(C)CC[C@@H]2[C@@H]1CC2(C)C [Caryophyllene oxide]	100% and 97%
CC(C)c1ccc(C=O)cc1 [4-Isopropylbenzaldehyde]	94.1% and 90.8%
COC(=O)/C=C/C(=O)OC [Dimethyl Fumarate]	101% and 108%
CCc1ccc(-c2nc(CSCC(=O)NCCc3ccccc3)c(C)o2)cc1	89.7% and 94%
CCCSc1nc(N[C@@H]2C[C@H]2c2ccc(F)c(F)c2)c2nnn([C@@H]3C[C@H](OCCO)[C@@H](O)[C@H]3O)c2n1 [Ticagrelor]	77.4% and 77.6%
O=C(O)C(=O)O [Oxalic acid]	99% and 94.9%
CN1C(C(=O)Nc2ccccn2)=C(O)c2sccc2S1(=O)=O [Tenoxicam(Mobiflex)]	105% and 103%
O=C(CCNC(=O)c1ccc(OC(F)(F)F)cc1)N[C@@H]1CCCc2ccccc21	105% and 110%
NC1(C(=O)N[C@@H](CCO)c2ccc(Cl)cc2)CCN(c2ncnc3[nH]ccc23)CC1	82.6% and 83.6%
COc1ccc(Oc2cc(C)c(-c3csc(NC(=O)c4ccncc4)n3)c(C)c2)cc1	43.7% and 37.3%
